Assay results reported in PubChem BioAssay (NCI).
This is part of a sample that, as a whole, favours compounds with a hit. Of some 83,000 tested, about 20% had one in any assay.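 Compound tested at a single concentration for 48 hours in 96-well plates; a percent growth value below 10 was scored as active.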 Unmarked numbers belong to inactive results. Active and inactive are the calls of the source.

Key:
Assay in all cases: NCI-60 one-dose screen, 48 h (100 = growth as untreated, 0 = no growth, -100 = all killed)
Conditions in all cases: 10 µM unless noted
[1] = tested on: DU-145 prostate
[2] = tested on: K-562 leukemia
[3] = tested on: MALME-3M melanoma
[4] = tested on: MDA-MB-231 breast
[5] = tested on: RXF 393 renal
[6] = tested on: SF-268 CNS
[7] = tested on: SF-295 CNS
[8] = tested on: SF-539 CNS
[9] = tested on: UACC-257 melanoma
[10] = tested on: M14 melanoma

| SMILES | growth [1] | growth [2] | growth [3] | growth [4] | growth [5] | growth [6] | growth [7] | growth [8] | growth [9] | growth [10] |
| --- | --- | --- | --- | --- | --- | --- | --- | --- | --- | --- |
| CCOc1ccc2nc3ccc(Cl)cc3nc2c1 | 92.2% | 52.8% | 127% | 106% | -13% (active) | 107% | 110% | 92.7% | 101% | -100% (active) |
| CCC(C)[C@H](NC(=O)Nc1cc(C(F)(F)F)cc(C(F)(F)F)c1)C(=O)N[C@@H](Cc1cn(C)cn1)C(=O)OC (stereo not given in full) | -96.4% [100 µM] (active) | -68.3% [100 µM] (active) | -86.5% [100 µM] (active) | -96.3% [100 µM] (active) | -86.6% [100 µM] (active) | -87.9% [100 µM] (active) | -93.3% [100 µM] (active) | -96% [100 µM] (active) | -97.5% [100 µM] (active) | -89.7% [100 µM] (active) |
| CCCCCCCCCCCCCCCCNC(=S)N/N=C/c1ccc(O)cc1O | 79.2% | 70.3% | 100% | 81% | 74.9% | 69% | 65.5% | 110% | 85.9% | 61.8% |
| CCOC(=O)c1cc(C(=O)c2ccc(Br)cc2)n2cc(C)cc(C)c12 | 100% | 99% | 96.1% | 79.8% | 64.2% | 97.2% | 100% | 87.3% | 87.2% | 94.2% |
| COc1cc(N2C(=O)C=CC2=O)ccc1N1C(=O)C=CC1=O | 114% | 64.5% | 97.3% | 116% | 110% | 105% | 99.9% | 101% | 104% | 103% |
| COc1cc(NC(=O)CSc2nc3ccc(Cl)cc3c(=O)n2-c2ccc(F)cc2)cc(OC)c1OC | 96.9% | 80.5% | 85.8% | 64.7% | 80.2% | 79.8% | 80% | 98.4% | 97.4% | 84.8% |
| O=C(CCCC(=O)Nc1ccc(Cn2nnc3cc(Cl)c(Cl)cc32)cc1)Nc1ccc(CN2N=NC3C=C(Cl)C(Cl)=CC32)cc1 (stereo not given) | 93.3% | 67% | 97% | 76.4% | 93.7% | 78.1% | 71.9% | 88.2% | 81.1% | 87.2% |
| COC(=O)c1ccc2[nH]c(O)c(C(=Nc3ccc(N(C)C(=O)CN4CCN(C)CC4)cc3)c3ccc([N+](=O)[O-])cc3)c2c1 | 47.3% | 1.99% (active) | -1.29% (active) | 70.2% | 33.9% | 45.3% | 55.2% | 38.9% | 85.4% | 32.1% |
| COC(=O)c1ccc2[nH]c(O)c(C(=Nc3ccc(N(C)C(=O)CN4CCN(C)CC4)cc3)c3ccc4c(c3)OCO4)c2c1 | 7.84% (active) | 4.82% (active) | -5.19% (active) | 12.5% | -56.9% (active) | 11.5% | 27.5% | -19% (active) | 31.5% | 10.5% |
| O=C(Nc1ccc(-n2cc(-c3ccncc3)c(-c3ccc(Cl)c(O)c3)n2)cc1)c1ccc(Cl)c(Cl)c1 | 61.8% | 10.3% | 43.6% | 31.5% | -52.1% (active) | 61.1% | -50.3% (active) | 23.5% | 58.6% | -65.8% (active) |
| CC(O)C(N)=O (stereo not given) | 109% | 101% | 105% | 114% | 107% | 103% | 95% | 94.7% | 112% | 97.9% |
| COc1cc(OC)c(NC(=O)n2ncc3cc(Nc4ncnc5ccccc45)ccc32)cc1Cl | 56.9% | 99.4% | 110% | 97.2% | 88.4% | 87.4% | 98.7% | 99.5% | 118% | 100% |
| OCC(O)C(O)CC1SCCS1 (stereo not given) | 108% | 83% | 101% | 114% | 102% | 99.4% | 104% | 103% | 105% | 97.9% |
